# Source: PubChem
# Many of the other results were omitted from the sample, so hits are more common in it than they were.
# Tg IFNy HTS: T. gondii growth inhibition with IFN-gamma, primary screen, cell-based. Toxoplasma gondii growth in IFN-gamma-treated host cells; stronger effect = lower value. activity change, negative = inhibition, % (concentration not given with the values). 3.8% of 69,000 active; in the data active = activity change below about -70%, passing the limit was not always enough;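 also: host cells are HeLa cells infected with Toxoplasma gondii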
# Numbers without * were called inactive; ! = a repeat was not active.
SMILES,Tg IFNy HTS
Cc1ccc(/C(=C\CN2CCCC2)c2ccccn2)cc1,0
OCCN1CCN(CCCN2c3ccccc3Sc3ccc(C(F)(F)F)cc32)CC1,-97*!
Cc1ccccc1CNC(=O)c1c(O)c2cccnc2n(-c2cccc(F)c2)c1=O,185
S=c1nc[nH]c2nc[nH]c12,-71*
Cc1nc(-c2cccc(F)c2)sc1CCNC(=O)C(=O)Nc1cccc(Cl)c1,-16
Cc1nc(=O)c2ccccc2n1C1=CCN(Cc2ccccc2)CC1,-19
Cc1ccc(-c2nnc(-c3nc(NCc4ccccn4)c4ccccc4n3)o2)cc1,-94*
Cc1nc(CN2C[C@@H](c3ccccc3)[C@@]3(CCNC3=O)C2)cs1,-14
O=C(Nc1ccc(N2CCCCC2)cc1)c1ccccc1Cl,199
O=C(Nc1ccc2c(c1)OCO2)c1c(O)c2ccccc2[nH]c1=O,108
Cc1nnsc1C(=O)OCc1cc(F)cc(F)c1,-77*
Cc1nn(CC(=O)NCCCN2CCOCC2)c(=O)c2nc(-c3ccccc3)sc12,-11
COc1cc2c(c(OC)c1OC)-c1ccc(OC)c(=O)cc1C(NC(C)=O)CC2 (stereo unspecified),-79*
Cc1ccccc1-c1ccc([C@@H]2[C@@H](CO)N3CCCCN(S(=O)(=O)Cc4ccccc4)C[C@H]23)cc1,-60
COc1ccccc1C(=O)Nc1ccc(-c2nc(Cn3cc(C)cn3)c(C)o2)cc1,15
CC(C)CCN1Cc2c(C(=O)NC3CCCCC3)ncn2-c2ccccc2S1(=O)=O,-41
Cc1c(Cl)cc(C(=O)N2CCCC(N(C)CCN(C)C)C2)cc1Cl (stereo unspecified),-16
c1cc(C2CCN(c3ncnc4c3CCNC4)CC2)ccn1,-11
Cc1cnc(N2CCc3ncc(CNc4ccccn4)n3CC2)nc1,391
CN(Cc1cnc(-c2ccccn2)nc1)Cc1cnn(-c2ccccc2)c1,4
Cc1cc(C)nc(Cn2nc(C3CCNCC3)n(Cc3ccccc3)c2=O)n1,-16
Cc1nc(-c2ccccc2)sc1CCNC(=O)C(=O)Nc1ccccc1C#N,265
CCOc1ccc(C2c3[nH]c4ccccc4c3CCN2C(=O)c2cccnc2)cc1 (stereo unspecified),55
CS(=O)(=O)NC1CCN(c2nc(-c3ccccc3)nc3c2CCC3)CC1,-14
CC(=O)c1ccccc1-c1ccc(C(=O)NCC2CCN(CC(C)C)C2)cn1 (stereo unspecified),6
SMILES,Tg IFNy HTS
CCOc1cc(C(=O)N2CCc3c([nH]c4ccccc34)C2c2cccnc2)cc(OCC)c1OCC (stereo unspecified),-67
O=C(Nc1cccc2ccccc12)N1CCOCC1,181
CO/N=C1\CC(C)(C)Cc2c(-c3ccn(C(=O)c4cccs4)n3)sc(SC)c21,-76*
CCOC1COC2(CCN(C(=O)c3cccn3C)CC2)C1 (stereo unspecified),-43
COc1cccc(CC(=O)N2CCc3nc(-c4ccc(F)cc4)nc(C)c3CC2)c1,-6
CCS(=O)(=O)N1CCC2(CC1)OC(=O)C(C)=C2C(=O)NCCCN(C)C1CCCCC1,5
COc1ccc2c(c1)OCC(Cc1ccc(OC)c(O)c1)C2=O (stereo unspecified),-75*
Cc1nc(CC2CCCN(S(=O)(=O)c3cn(C)cn3)C2)cc(Nc2ncc(C)s2)n1 (stereo unspecified),-97*
Cc1cc(C(=O)Nc2ccc3c(c2)C(=O)N(C)[C@H]2CC[C@H](CC(=O)NCc4ccc(-c5ccccc5)cc4)O[C@@H]2CO3)no1,-35
CCc1cc(CN(C)C(=O)Cn2cc(C(F)(F)F)ccc2=O)on1,-2
O=C(Nc1ccc(S(=O)(=O)Nc2ccccn2)cc1)c1ccc(Cl)c(Cl)c1,-3
Fc1cccc(CSc2nc(NC3CCCCC3)c3ccccc3n2)c1,-76*
Cc1c(C2CC(=O)Nc3[nH]ncc32)[nH]c2ccc(F)cc12 (stereo unspecified),-5
COc1ccc([C@@H]2C[C@H](NC(C)=O)C[C@H](CC(C)C)O2)c(OC)c1OC,-1
Cc1oc(-c2ccc(C(=O)NCc3cccs3)cc2)nc1CN1CCN(c2ccccc2)CC1,-57
Cc1oc(-c2ccc(NC(=O)c3ccc(F)cc3F)cc2)nc1Cn1cccn1,-35
CCc1nc(-c2cccc(C)c2)c(-c2ccnc(NC(=O)c3ccccc3)c2)s1,-81*
C#Cc1cccc(Nc2ncnc3cc(OCCOC)c(OCCOC)cc23)c1,-47
COc1ncc(-c2ccc3nccc(-c4ccnnc4)c3c2)cc1NS(=O)(=O)c1ccc(F)cc1F,-78*
CN1CC2CCCC(C1)C2CC(=O)NCc1ccco1 (stereo unspecified),26
OC1(c2cccnc2)CCN(c2ncc(-c3cccs3)c(-c3nccs3)n2)CC1,8
Cc1ccc(Cl)cc1NS(=O)(=O)c1cc2c3c(c1)CCN3C(=O)CC2,-53
CCN(Cc1noc(C)n1)C(=O)c1ccc2cccc(Cl)c2n1,3
O=C(N1CCCCC1)C12CC3CC(CC(C3)C1)C2,18
CN(Cc1cc(C(C)(C)C)n[nH]1)C(=O)c1ccn2nnnc2c1,-4
COc1ccc(NC(=O)c2nnn(Cc3nc(-c4cccc(Cl)c4)oc3C)c2C)cc1OC,33
Cc1ccc(C)c(S(=O)(=O)NCCc2sc(-c3cccc(F)c3)nc2C)c1,-32
